p53null 32C tox = selectivity test: cytotoxicity in p53 null cells, permissive temperature; H1299-neo p53 null cells, ATP luminescence, 24 h, 32C; Potency, µM (highest dose often 46.1 µM), for inactives: top-dose activity change, negative = cytotoxicity, usual class: cytotoxic; 0.62% of 55,000 active; AID 903;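 further: potency means the concentration at half of the fitted maximal effect; 0% = DMSO only and -100% = full killing by 100 µM tamoxifen; nearly all actives have a fitted effect of over 55% in size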
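H1299-neo (p53 null) cells, 600/well, treated 24 h at 32C with compound up to 46 uM; ATPlite luminescence viability, normalized to DMSO and 100 uM tamoxifen; AC50 by Hill fit.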
SKOV3 invasion = blocks SKOV3ip1 adhesion and invasion in omental model. 0.1% of 46,000 active. Potency, µM (top dose mostly 45.8 µM), for inactives: at the top dose activity change, negative = inhibition, hits mostly inhibitors. SKOV3ip1-GFP adhesion/invasion on 3D omental model, fluorescence;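 further: potency means the concentration at half of the fitted maximal effect; plate controls were DMSO wells for no effect and tomatine positive control wells for full effect; nearly all actives have a fitted effect of over 65% in size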
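A 3D layer of primary human omental fibroblasts, mesothelial cells, fibronectin and collagen I, grown 48 hr, received SKOV3ip1-GFP cells in serum-free medium plus compounds at 0.36-46 umol/L. After 2 hr RT and 16 hr 37 C, fixed adherent GFP cells were counted; normalized to DMSO and tomatine.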
FH mod = Identification of activators of human fumarate hydratase by quantitative high-throughput screening; FH coupled MDH/diaphorase resazurin fluorescence, 15 min; Potency, µM (top dose mostly 79.9 µM), inactives show at the top dose activity change, negative = inhibition, usual class: inhibitors; 0.22% of 54,000 active; further: potency means the concentration at half of the fitted maximal effect; on the % scale 0 is the no-effect control and ±100 the full control effect; the screen sought activators but most active calls are inhibition curves; nearly all actives have a fitted effect of over 45% in size
NTMT1 inhibitor = NTMT1 methyltransferase inhibition; Q9BV86; NTMT1 MTase-Glo SAH luminescence, purified enzyme; Potency, µM (highest dose often 114 µM), without a hit: at the top dose activity change, negative = inhibition, hits mostly inhibitors; 2.5% of 59,000 active; AID 1645870;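 further: potency means the concentration at half of the fitted maximal effect; plate controls were DMSO vehicle for no effect and no enzyme for full effect; nearly all actives have a fitted effect of over 65% in size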
Target sequence (Q9BV86 whole entry, looked up): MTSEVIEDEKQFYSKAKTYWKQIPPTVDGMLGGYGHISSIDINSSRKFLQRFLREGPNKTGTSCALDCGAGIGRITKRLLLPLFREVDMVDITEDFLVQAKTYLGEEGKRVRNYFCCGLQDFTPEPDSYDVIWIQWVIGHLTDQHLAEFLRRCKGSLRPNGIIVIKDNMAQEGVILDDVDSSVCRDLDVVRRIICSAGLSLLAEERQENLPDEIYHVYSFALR
p53null 39C tox = kills p53 null cells at the nonpermissive temperature. 0.97% of 55,000 active. Potency, µM (highest dose often 46.1 µM), for the others: at the highest dose activity, negative = cell killing, most hits filed as cytotoxic. AID 904. H1299 p53-null (neo) cells, 39C, ATPlite viability, 24 h;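 further: potency means the concentration at half of the fitted maximal effect; 0% = DMSO only and -100% = full killing by 100 µM tamoxifen; nearly all actives have a fitted effect of over 50% in size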
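Cells seeded at 600/well, 37C overnight. Compound added (up to 46 uM), plates shifted to 39C for 24 hr. ATPlite added, luminescence read after 20 min at room temperature.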
DYRK1A KinaseGlo = blocks recombinant human DYRK1A kinase activity. shares compounds with NTMT1 inhibitor. recombinant DYRK1A, Kinase-Glo ATP depletion luminescence. Potency, µM (titrated, usually from 76.9 µM), without a hit: top-dose activity change, negative = inhibition, usual class: inhibitors. 80% of 100 active. AID 2705
Sfp qHTS opt = Sfp PPTase inhibition, chemistry optimization; 78% of 230 active; Potency, µM (doses to about 114 µM), inactives show at the top dose activity change, negative = inhibition, usual class: inhibitors; AID 540350; purified Sfp PPTase enzyme activity, qHTS; shares compounds with NTMT1 inhibitor
HM489 growth = Sfp PPTase inhibitors: growth inhibition of B. subtilis HM489. shares compounds with NTMT1 inhibitor. B. subtilis HM489 (acpS-) growth, BacTiter-Glo, 5 h. Potency, µM (top dose mostly 114 µM), for inactives: top-dose activity change, negative = inhibition, actives largely listed as inhibitors. 50% of 220 active. AID 540353
Sfp gel opt = inhibits B. subtilis Sfp PPTase in gel assay; shares compounds with NTMT1 inhibitor; purified Sfp PPTase, gel-based product detection; Potency, µM (top dose mostly 250 µM), inactives show top-dose activity change, negative = inhibition, actives largely listed as inhibitors; 54% of 220 active; AID 540355
Sfp inh gel = inhibits B. subtilis Sfp PPTase in gel-based assay; shares compounds with NTMT1 inhibitor; purified Sfp PPTase, gel-based product detection; Potency, µM (series often up to 250 µM), without a hit: at the highest dose activity change, negative = inhibition, hits mostly inhibitors; 90% of 45 active
Sfp inh SAR2 = inhibits B. subtilis Sfp PPTase in second SAR round; shares compounds with NTMT1 inhibitor; purified Sfp enzyme, PPTase activity, qHTS; Potency, µM (highest dose often 57.1 µM), for the others: top-dose activity change, negative = inhibition, most hits filed as inhibitors; 87% of 230 active; AID 602370
hGST ctr = counter-screen for Sfp PPTase inhibitors: hGST A1-1 inhibition. shares compounds with NTMT1 inhibitor. hGST A1-1 enzyme activity counter-screen, qHTS. Potency, µM (highest dose often 114 µM), without a hit: top-dose activity change, negative = inhibition, most hits filed as inhibitors. 55 tested, under 10 active. AID 602391
HSD17B4 inh = inhibits human HSD17B4, off-target for HPGD inhibitors; shares compounds with NTMT1 inhibitor; purified HSD17B4, estradiol/NAD+, NADH fluorescence; Potency, µM (doses to about 57.1 µM), inactives show top-dose activity change, negative = inhibition, most hits filed as inhibitors; 10% of 230 active; AID 743187
ALDH1A1 inh = inhibits human ALDH1A1, off-target for HPGD inhibitors; Potency, µM (top dose mostly 57.1 µM), without a hit: at the top dose activity change, negative = inhibition, actives largely listed as inhibitors; recombinant ALDH1A1, NADH fluorescence, propionaldehyde/NAD+; shares compounds with NTMT1 inhibitor; AID 743195; 93% of 230 active
Target sequence (P00352 whole entry, looked up): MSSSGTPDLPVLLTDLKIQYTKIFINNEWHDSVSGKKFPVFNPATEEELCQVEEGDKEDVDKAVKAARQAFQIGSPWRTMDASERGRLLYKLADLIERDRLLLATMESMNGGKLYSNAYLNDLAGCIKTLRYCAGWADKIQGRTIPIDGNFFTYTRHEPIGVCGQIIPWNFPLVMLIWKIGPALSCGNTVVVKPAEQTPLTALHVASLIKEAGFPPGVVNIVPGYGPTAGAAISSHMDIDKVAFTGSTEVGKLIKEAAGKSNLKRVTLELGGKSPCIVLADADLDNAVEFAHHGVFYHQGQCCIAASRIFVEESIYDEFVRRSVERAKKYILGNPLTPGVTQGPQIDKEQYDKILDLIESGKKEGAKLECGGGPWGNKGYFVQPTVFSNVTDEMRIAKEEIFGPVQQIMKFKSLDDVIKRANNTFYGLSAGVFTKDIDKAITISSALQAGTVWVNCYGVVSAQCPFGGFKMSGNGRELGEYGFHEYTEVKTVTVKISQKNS
NNMT counter = blocks human NNMT methyltransferase. Potency, µM (doses to about 57.1 µM), inactives show top-dose activity, negative = inhibition, most hits filed as inhibitors. 10% of 120 active. shares compounds with NTMT1 inhibitor. NNMT MTase-Glo luminescence, SAH detection. AID 1645878
Starred values were filed as active, the others as inactive; ! = a repeat was not active; [ ] = remark or other dose. The entries come from a sample that favours hits as a whole. The call rests on the fitted dose curve; in most records, active means well fitted curve in the direction sought with a large enough effect; inconclusive means small, poorly fitted or top-dose-only effect, or another doubt; inactive means no such curve, though single readings can be large; an effect the other way counts as inactive or inconclusive.

What do the screens show for `Cc1cc(C)nc(NC(=S)N2CCN(c3ccc(Cl)cc3Cl)CC2)c1`?
Sfp qHTS opt: 1.2µM*; HM489 growth: 8.3µM*; Sfp gel opt: 3.2µM*; Sfp inh gel: 3.8µM*; Sfp inh SAR2: 1µM*; hGST ctr: 2.4µM*; HSD17B4 inh: 5%; ALDH1A1 inh: 17µM*

Results for O=C1C=CC2OC(c3ccccc3)C(O)C2O1 (centres undefined) ?
FH mod: 0%; NTMT1 inhibitor: 15%[57.5 µM]

Results for CCc1nc(C(N)=O)c(Nc2ccc(N3CCC(N4CCN(C)CC4)CC3)c(OC)c2)nc1NC1CCOCC1 ?
FH mod: -1%[53.3 µM]; NTMT1 inhibitor: 20µM*; NNMT counter: -16%[38.3 µM]

What do the screens show for `C=CCN1C[C@H](C(=O)N(CCCN(C)C)C(=O)NCC)CC2c3cccc4[nH]cc(c34)C[C@H]21` (some centres undefined)?
NTMT1 inhibitor: 0%

How did C[C@@H]1O[C@@H](O[C@H]2[C@H](O[C@H]3CC[C@@]4(C)C(CC[C@]5(C)C4C=C[C@]46OC[C@@]7(CCC(C)(C)C[C@H]74)[C@@H](O)C[C@]65C)[C@]3(C)CO)O[C@H](CO)[C@@H](O)[C@@H]2O[C@@H]2O[C@H](CO)[C@@H](O[C@@H]3O[C@@H](C)[C@H](O)[C@@H](O)[C@H]3O)[C@H](O)[C@H]2O)[C@H](O)[C@H](O)[C@H]1O (some centres undefined) do in these assays?
FH mod: 0%[20.6 µM]; NTMT1 inhibitor: -18%[12.6 µM]

What do the screens show for `CC(c1ccco1)N(C)c1ncnc2ccc(-c3ccc4c(c3)OCO4)cc12` (centres undefined)?
DYRK1A KinaseGlo: 0.26µM*

How did C=C(C)C(=O)O[C@H]1CC2=CC(C/C(C)=C\[C@H]3OC(=O)C(=C)[C@H]13)OC2=O (some centres undefined) do in these assays?
FH mod: 5%[53.3 µM]; NTMT1 inhibitor: 7%[29.8 µM]

How did COc1cc2ncnc(Nc3cccc(I)c3)c2cc1OC do in these assays?
FH mod: -4%; NTMT1 inhibitor: 22µM*; NNMT counter: inconclusive

How did COc1cccc(NC(=S)N2CCN(c3cccc(C(F)(F)F)c3)CC2)n1 do in these assays?
Sfp qHTS opt: 13µM*; HM489 growth: 42µM*; Sfp gel opt: 20µM*; Sfp inh SAR2: 11µM*; HSD17B4 inh: 19µM*; ALDH1A1 inh: 15µM*

Results for Cc1ccnc(NC(=S)N[C@H]2CCN(c3cccc(C(F)(F)F)c3)C2)c1 ?
NTMT1 inhibitor: 8%[57.5 µM]; Sfp qHTS opt: -3%; HM489 growth: inconclusive; Sfp gel opt: inconclusive; Sfp inh SAR2: inconclusive; HSD17B4 inh: 0%; ALDH1A1 inh: 22µM*

How did Cc1cc(N2CCOCC2)cc2[nH]c(-c3c(NC[C@@H](O)c4cccc(Cl)c4)cc[nH]c3=O)nc12 do in these assays?
SKOV3 invasion: inconclusive; FH mod: inconclusive; NTMT1 inhibitor: inconclusive; NNMT counter: inconclusive

What do the screens show for `CCc1ccccc1N(CC)C(=O)c1cc2c(s1)-c1ccccc1OC2`?
p53null 32C tox: 4%; SKOV3 invasion: -6%; FH mod: -13%; NTMT1 inhibitor: -17%; p53null 39C tox: 8%

Results for Cc1ccc(CNc2ncnc3ccc(-c4ccoc4)cc23)o1 ?
NTMT1 inhibitor: -5%; DYRK1A KinaseGlo: 6.5µM*

How did Cc1ccnc(NC(=S)N2CCN(c3cccc(C(F)(F)F)c3)C2)c1 do in these assays?
NTMT1 inhibitor: -11%[57.5 µM]; Sfp qHTS opt: 3%; HM489 growth: -28%; Sfp gel opt: inconclusive; Sfp inh SAR2: 0.81µM*; HSD17B4 inh: -8%; ALDH1A1 inh: 22µM*

How did C[N+]1(CC2COC(c3ccccc3)(c3ccccc3)O2)CCCCC1 (centres undefined) do in these assays?
FH mod: 0%[20.6 µM]; NTMT1 inhibitor: inconclusive; NNMT counter: -18%[28.6 µM]

How did COc1cccc(CNC(=O)Nc2cn(CC(C)C)c(=O)c3ccccc23)c1 do in these assays?
p53null 32C tox: 7%; SKOV3 invasion: inactive; FH mod: inconclusive; NTMT1 inhibitor: -2%; p53null 39C tox: 1%

How did Cc1cc(C)nc(NC(=S)N2CCN(c3cnc4nccn4c3)CC2)c1 do in these assays?
NTMT1 inhibitor: inconclusive; Sfp qHTS opt: 19µM*; HM489 growth: inconclusive; Sfp gel opt: -54%; Sfp inh SAR2: 18µM*; HSD17B4 inh: inconclusive; ALDH1A1 inh: -154%

How did Cc1ccc(NC(=O)N2CCC(c3ccccc3)C2)cc1C (centres undefined) do in these assays?
p53null 32C tox: inconclusive; SKOV3 invasion: -7%; FH mod: -2%; NTMT1 inhibitor: 7%; p53null 39C tox: inconclusive

How did Cc1ccnc(NC(=S)N2CCN(c3cccc(C(F)(F)F)c3)CC2)c1 do in these assays?
Sfp qHTS opt: 4.7µM*; HM489 growth: 12µM*; Sfp gel opt: 0.32µM*!; Sfp inh gel: 4.3µM*; Sfp inh SAR2: 0.65µM*; hGST ctr: -3%; HSD17B4 inh: -25%; ALDH1A1 inh: 7.6µM*
